Bioassay records as filed in PubChem BioAssay.
H9c2 protect – cardioprotection against H2O2-induced cell death, primary screen, uHTS, H9c2 cells, ATPLite luminescence. H9c2 cardiomyocytes, H2O2 injury protection, 2 h. protection from H2O2 cell death, % at 20 µM. 360,000 compounds, 0.63% hits. AID 588492, 2011;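 active means compounds giving at least 50% protection of heart cells from peroxide-induced death in the single-dose screen, raw or plate-pattern-corrected value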;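 further: 0% = DMSO wells with peroxide and 100% = DMSO wells without peroxide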
Jurkat NFkB inh – inhibitors of induced NF-kB luciferase reporter, primary screen, TCR NF-kB activation inhibitor project, cell-based, luminescence, uHTS; inhibition, % at 4 µM; Jurkat, PMA/ionomycin-induced NF-kB luciferase reporter; AID 435003, 2010; 330,000 compounds, 0.53% hits; in the data active means inhibition above about 50%
H9c2 TAG inh – inhibitors of triacylglycerol accumulation, primary screen, cell-based, uHTS, fluorescence, H9c2. H9c2 cells, Nile Red lipid (TAG) fluorescence; cells loaded with 200 µM oleic acid. inhibition, % at 12.5 µM. 230,000 compounds, 0.66% hits;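 active means pattern-corrected inhibition of lipid staining of at least 50% with the nuclear-stain viability signal not falling by more than 50%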;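 further: 0% = DMSO wells and 100% = triacsin C control wells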
697 NFkB inh – inhibitors of PMA/ionomycin-induced NF-kB reporter, 697 cells, primary screen, B-cell NF-kB inhibitor project, cell-based, luminescence, uHTS; 697 B-cell NF-kB luciferase reporter, 16 h; inhibition, % at 4 µM; 330,000 compounds, 0.33% hits; in the data active means inhibition above about 35%
Gli-Sufu antag – Gli-Sufu pathway antagonists, primary screen, luciferase luminescence, Sufu-KO-LIGHT cells, uHTS | Sufu-KO-LIGHT fibroblasts, Gli luciferase reporter luminescence | inhibition, % at 5 µM | 340,000 compounds, 0.74% hits;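 active means inhibition above about 55%, limit read from the data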;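 further: 0% = DMSO-treated cells and 100% = wells with medium but no cells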
NR2F2 inh – NR2F2 transcriptional activity inhibitors, primary screen, cell-based, luciferase reporter, HEK293T, luminescence | HEK293T NGFI-A luciferase reporter | COUP transcription factor 2 (Homo sapiens), P24468 | inhibition, % at 8.6 µM | 370,000 compounds, 0.7% hits;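 active means inhibition above a per-plate cutoff, mean inhibition of test wells between control levels plus 3 SD, cut at about 38% in these data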;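 further: cells cotransfected with COUP-TFII expression vector driving the NGFI-A reporter; 0% = median of COUP-TF2 test wells and 100% = reporter-only cells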
Target sequence (P24468 whole entry, looked up): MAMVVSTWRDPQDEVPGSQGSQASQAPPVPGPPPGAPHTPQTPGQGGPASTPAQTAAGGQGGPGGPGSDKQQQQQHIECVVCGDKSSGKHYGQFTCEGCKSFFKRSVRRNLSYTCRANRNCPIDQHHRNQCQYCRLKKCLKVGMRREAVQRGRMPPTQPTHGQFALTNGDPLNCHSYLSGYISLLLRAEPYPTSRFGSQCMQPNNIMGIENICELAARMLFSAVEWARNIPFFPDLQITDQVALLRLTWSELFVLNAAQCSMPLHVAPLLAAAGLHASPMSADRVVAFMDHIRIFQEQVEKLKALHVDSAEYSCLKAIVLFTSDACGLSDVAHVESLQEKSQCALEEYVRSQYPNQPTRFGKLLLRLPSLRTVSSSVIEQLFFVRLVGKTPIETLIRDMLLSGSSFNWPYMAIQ
697 NFkB conf – PMA/ionomycin-induced NF-kB reporter inhibitors, 697 retest, confirmation, B-cell NF-kB inhibitor project, cell-based, luminescence, single concentration. shares compounds with 697 NFkB inh. 697 B-cell NF-kB luciferase, 16 h. inhibition, % at 4 µM. 2,000 compounds, 35% hits; in the data active means inhibition mostly above about 28%, no sharp cut-off; inactive means mostly below about 22%
* = called active by the depositor; i = inactive; / = no result given. The list is not random: actives were taken first. Their share in the collection is about 2.6%.

SMILES	H9c2 protect	Jurkat NFkB inh	H9c2 TAG inh	697 NFkB inh	Gli-Sufu antag	NR2F2 inh	697 NFkB conf
O=C1NC(c2cc(Cl)cc([N+](=O)[O-])c2O)Nc2ccccc21 (stereo not drawn)	-11	-15	-6	36*	2	6	-2
Cc1ccc(/C=C2\SC(=S)N(CCCC(=O)Nc3cccc(C(=O)O)c3)C2=O)cc1	-2	-4	7	76*	51	10	88*
CC(=NNC(=S)N1CCN(c2ccccn2)CC1)c1ccccn1	48	/	4	/	9	2	/
CC1CCN(C(=O)c2cc3nc(-c4ccccc4)cc(-c4ccccc4)n3n2)CC1	-15	15	/	35*	12	16	15
COCCCn1c(=O)/c(=C\c2cccc(OC)c2OC)s/c1=C(/C#N)C(=O)Nc1ccc(C(=O)O)cc1	11	-3	-6	43*	-1	10	37*
COc1ccc(-c2nnc(SCC(=O)Nc3ccc(S(=O)(=O)Nc4cc(C)nc(C)n4)cc3)n2-c2ccc(OC)cc2)cc1	/	/	/	/	/	-14	/
CC1(C)CC(=O)N(c2cccc(Cl)c2)C(=O)C1	0	13	/	23	10	-1	/
CCOc1ccc(-c2nnc(SCC(=O)NC3CC3)o2)cc1	2	-29	16	60*	2	-14	56*
CCOc1ccc2nc(NC(=O)c3ccco3)sc2c1	-17	-112	-5	-327	/	-29	-288
O=C(O)C1=C(C(=O)Nc2cc(C(F)(F)F)ccc2Cl)CCCC1	-6	-3	9	37*	-10	-6	6
CCOC(=O)C1=C(NC(=S)NC(=O)c2ccccc2)c2ccccc2CC1(C)CC (stereo not drawn)	2	-37	/	-267	-1	10	-25
O=c1c2cc3cc(Cl)ccc3nc2ncn1CCc1c[nH]c2ccccc12	/	/	/	/	/	-8	/
Cc1c(CCC(=O)N2CCC[C@H]2C(=O)O)c(=O)oc2cc3oc4c(c3cc12)CCCC4	-2	-22	/	60*	7	/	42*
O=C(O)CCC(=O)c1ccc2c(c1)CCCC2	1	7	7	35*	/	-25	-4
Cc1cc(=O)[nH]c2c(C)cc(S(=O)(=O)N3CCOCC3)cc12	10	3	16	15	4	9	/
CC(C)(C)c1ccc(-c2nnc(SCC(=O)NC3CC3)o2)cc1	-8	-78	42	57*	-26	-55	39*
Cc1ccc(CN2CCCCC(NC(=O)Cc3cccs3)C2=O)cc1 (stereo not drawn)	/	/	/	/	/	17	/
COc1ccc(N2CC(C(=O)N/N=C/c3ccccc3)CC2=O)cc1 (stereo not drawn)	2	-4	2	10	-8	12	/
COc1cccc(Cn2nnc(C(=O)Nc3cc(Cl)ccc3OC)c2N)c1	-23	15	-24	41*	10	-6	38*
COC1=C[C@H](C(=O)NCCNC(C)=O)[C@@]2(C)Cc3ccccc3[C@H]2CC1=O	/	/	/	/	/	-1	/
CC1(c2nnc(-c3cccc(Cl)c3)o2)CC(c2cccc(Cl)c2)=NO1 (stereo not drawn)	-10	33	-2	37*	-12	2	37*
Oc1ccc(N=Nc2ccc3c(c2)OCO3)c2ccccc12	/	16	/	-306	/	/	-22
CCC(C#Cc1ccccc1)N(C)C(N)=NC(=O)/C=C/c1ccccc1 (stereo not drawn)	/	/	/	/	/	0	/
CC1CCN(c2cc(N3CCN(C(=O)c4ccc(F)c(F)c4)CC3)c([N+](=O)[O-])cc2F)CC1	-5	21	-10	38*	9	-2	18
COC(=O)c1ccccc1-c1c2ccc(=N)cc-2oc2cc(N)ccc12	-15	35	i	35	40	37	22
